Test results: the supplement of paper PMC12024424
Counter-ions that a name gives are not always drawn.

Each compound was assayed on Staphylococcus aureus Sa2 (MRSA, cystic fibrosis isolate) (assay: growth reduction vs untreated control (viable cell count); higher = stronger antibacterial activity; extreme values may be limits of the assay). Details: 0.1 mM; 24 h.
Experimental: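 Single-dose screen of the MedChem Express Drug Repurposing Library (0.1 mM, 1% DMSO) against planktonic MRSA S. aureus Sa2 (CF isolate) in TSB in 96-well plates, 37 °C aerobic, 24 h. Assays were run in triplicate and repeated twice.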
For `CCCCCCCCOc1ccccc1C(=O)Nc1ccc(C(=O)OCC[N+](C)(CC)CC)cc1` [Otilonium (bromide)], the growth reduction was 100%.
`Clc1ccc(COC(Cn2ccnc2)c2ccc(Cl)cc2Cl)cc1` (stereo not given) [Econazole (nitrate)] gave a growth reduction of 100%.
Work on `Cc1nc(Nc2ccc(F)cc2)nc(N2CCc3ccccc3C2C)c1C` (stereo not given) [Revaprazan (hydrochloride)] yielded a growth reduction of 100%.
With `CCCCN(CCCC)CCC(O)c1cc2c(Cl)cc(Cl)cc2c2cc(C(F)(F)F)ccc12` (stereo not given) [Halofantrine hydrochloride] the growth reduction was 94%.
Compound `Cc1nc2sccn2c(=O)c1CCN1CCC(=C(c2ccc(F)cc2)c2ccc(F)cc2)CC1` [Ritanserin] has a growth reduction of 100%.
Work on `CC(C)Nc1nc2cc(Cl)c(Cl)cc2n1[C@H]1O[C@@H](CO)[C@H](O)[C@@H]1O` [Maribavir] yielded a growth reduction of 94%.
In the case of `Nc1ccc(S(=O)(=O)Nc2cnc3c(Cl)cccc3n2)cc1` [Chloroquinoxaline sulfonamide], the growth reduction is reported as 99%.
`Clc1ccc(C(Cn2ccnc2)OCc2c(Cl)cccc2Cl)c(Cl)c1` (stereo not given) [Isoconazole (nitrate)] showed a growth reduction of 100%.
`CCCCCCCCCCCCCCCCOP(=O)([O-])OCC[N+](C)(C)C` [Miltefosine] showed a growth reduction of 100%.
Work on `C=C1C[C@H]2[C@@H]3CCC4=CC(=O)CC[C@@H]4[C@H]3CC[C@]2(C)[C@@]1(OC(C)=O)C(C)=O` [Nestoron] yielded a growth reduction of 98%.
Work on `Cc1noc(-c2ccc(-c3ccc(C4(C(=O)O)CC4)cc3)cc2)c1NC(=O)O[C@H](C)c1ccccc1` yielded a growth reduction of 100%.
In the case of `COc1ccc(Cl)c(Nc2nc3ccccc3nc2NS(=O)(=O)c2cccc(NC(=O)C(C)(C)N)c2)c1` [Pilaralisib], the growth reduction is reported as 100%.
`C=C[C@@](C)(/C=C/c1ccc(O)cc1)CCC=C(C)C` [Bakuchiol] gave a growth reduction of 100%.
For `CC(C)(C)C#Cc1cc(N(C(=O)[C@H]2CC[C@H](C)CC2)[C@H]2CC[C@H](O)CC2)c(C(=O)O)s1` [Lomibuvir], the growth reduction was 95%.
In the case of `Cc1c(Cl)cccc1Nc1ccccc1C(=O)O` [Tolfenamic Acid], the growth reduction is reported as 99%.
`O=C(NS(=O)(=O)c1ccc(Br)s1)c1ccc(Cl)cc1Cl` [Tasisulam] showed a growth reduction of 100%.
`CC(C)(C)c1ccc(C(O)CCCN2CCC(C(O)(c3ccccc3)c3ccccc3)CC2)cc1` (stereo not given) [Terfenadine] gave a growth reduction of 100%.
In the case of `CC(C)(C)c1nc(-c2cccc(NS(=O)(=O)c3c(F)cccc3F)c2F)c(-c2ccnc(N)n2)s1` [Dabrafenib (Mesylate)], the growth reduction is reported as 90%.
Work on `NC(N)=NC(=O)c1nc(Cl)c(N2CCCCCC2)nc1N` [5-(N,N-Hexamethylene)-amiloride] yielded a growth reduction of 100%.
`CC(=O)Oc1cccc2c1C(=O)c1c(OC(C)=O)cc(C(=O)O)cc1C2=O` [Diacerein] gave a growth reduction of 100%.
`Cn1cc(-c2ccncc2)c(-c2ccc(OCc3ccc4ccccc4n3)cc2)n1` [Mardepodect (hydrochloride)] showed a growth reduction of 97%.
Compound `Cc1ccc(Cl)c(Nc2ccccc2C(=O)O)c1Cl` [Meclofenamate (sodium)] has a growth reduction of 99%.
`Cc1cc(C2CCCCC2)n(O)c(=O)c1` [Ciclopirox] was tested, and the growth reduction was 100%.
Work on `CC(C)(C)NCC(O)COc1ccccc1C1CCCC1` (single isomer, unassigned; (+)) [(+)-Penbutolol] yielded a growth reduction of 94%.
With `Cc1cc2c(cc1CC(=O)c1sccc1S(=O)(=O)Nc1onc(C)c1Cl)OCO2` [Sitaxsentan (sodium)] the growth reduction was 90%.
Compound `COC(=O)/C=C/C(=O)OCCN1C(=O)CCC1=O` [Diroximel fumarate] has a growth reduction of 100%.
`COc1cc(NC(C)CCCN)c2ncccc2c1` (stereo not given) [Primaquine (Diphosphate)] was tested, and the growth reduction was 94%.
`CCc1oc2ccccc2c1C(=O)c1cc(Br)c(O)c(Br)c1` [Benzbromarone] was tested, and the growth reduction was 100%.
`Cc1cc(Nc2ncc(Cl)c(Nc3ccccc3S(=O)(=O)C(C)C)n2)c(OC(C)C)cc1C1CCNCC1` [Ceritinib] showed a growth reduction of 100%.
Work on `C=C[C@@H]1C[C@]1(NC(=O)[C@@H]1C[C@@H]2CN1C(=O)[C@H](C(C)(C)C)NC(=O)O[C@@H]1C[C@H]1CCCCCc1nc3ccc(OC)cc3nc1O2)C(=O)NS(=O)(=O)C1CC1` [Grazoprevir] yielded a growth reduction of 100%.
Compound `COc1cc(F)c(F)c(Nc2ccc(I)cc2F)c1NS(=O)(=O)C1(C[C@H](O)CO)CC1` [Refametinib] has a growth reduction of 100%.
In the case of `O=C(c1ccc(OCCN2CCCCC2)cc1)c1c(-c2ccc(O)cc2)sc2cc(O)ccc12` [Raloxifene (hydrochloride)], the growth reduction is reported as 93%.
`C=CC(=O)Nc1cc(Nc2nccc(-c3cn(C4CC4)c4ccccc34)n2)c(OC)cc1N(C)CCN(C)C` [Almonertinib (hydrochloride)] gave a growth reduction of 100%.
In the case of `CC(OC(=O)NCC1(CC(=O)O)CCCCC1)OC(=O)C(C)C` (stereo not given) [Gabapentin enacarbil], the growth reduction is reported as 93%.
With `NC(=O)C1=C(O)[C@@]2(O)C(=O)C3=C(O)c4c(O)cccc4C[C@H]3C[C@H]2CC1=O` [Incyclinide] the growth reduction was 100%.
`C[C@H](Nc1cc(-c2cnn(C)c2)cc(Nc2cnccn2)n1)c1ccc(F)cc1` [Ilginatinib (maleate)] gave a growth reduction of 95%.
Compound `CC(O)c1cc(C(=O)N[C@@H](C)Cn2ccc(-c3ccc(C#N)c(Cl)c3)n2)n[nH]1` (stereo not given in full) [Darolutamide] has a growth reduction of 100%.
For `CN1CCCC(CC2c3ccccc3Sc3ccccc32)C1` (stereo not given) [Metixene hydrochloride hydrate], the growth reduction was 100%.
`CCCCCCNC(=O)n1cc(F)c(=O)[nH]c1=O` [Carmofur] gave a growth reduction of 100%.
`COc1ccc(NS(=O)(=O)c2c(F)c(F)c(F)c(F)c2F)cc1F` [Batabulin] gave a growth reduction of 98%.
